Potency, outcome and max response data for 19 molecules are collected here from PubChem BioAssay (Tox21).

“And” between values parts separate entries of the source, which are not always exact repeats. Equal values may be shown once. Records with an inconclusive call do not appear. More than one record can exist for a structure, and the calls need not agree. The source made the active and inactive calls. Calls come from the whole dose curve; as a rule, active = well fitted curve in the direction sought with a large enough effect in the repeat runs; inconclusive = weak or mixed curves; inactive = no such curve, though single readings can be large; an effect the other way counts as inactive or inconclusive.

Experiment [1] can be described thus: A CellTox Green Cytotoxicity Assay to monitor cytotoxicity in HEK293 cells - 40 hour (AID 1224871). Note: nearly all actives have a fitted effect of over 45% in size. Note: potency is the fitted concentration of half-maximal effect. Summed up: (§1)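 Nonlytic real-time cytotoxicity: HEK293 + CellTox Green reagent plated, 5 h preincubation, pintool compound addition (23 nL in DMSO), 37 C for 40 h, fluorescence measured at successive time points.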
Experiment [2] is described as follows: qHTS RealTime-Glo MT Cell Viability Assay in HEK293 cells - 16 hour (AID 1224872). Note: nearly all actives have a fitted effect of over 50% in size. Note: potency is the fitted concentration of half-maximal effect. Put shortly:
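Assay medium contained NanoLuc luciferase plus cell-permeant prosubstrate, added with HEK293 cells at 600 cells/well. After 5 h at 37 C/5% CO2 compounds were added; plates stayed at 37 C for 40 h with serial luminescence reads.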
(In general: In qHTS, concentration-response curves come from the screen itself.)

Experiment [3] can be described thus: A CellTox Green Cytotoxicity Assay to monitor cytotoxicity in HEK293 cells - 24 hour (AID 1224875). Note: nearly all actives have a fitted effect of over 45% in size. Note: potency is the fitted concentration of half-maximal effect. Summed up:
as §1

Experiment [4] is described as follows: A CellTox Green Cytotoxicity Assay to monitor cytotoxicity in HepG2 cells - 16 hour (AID 1224876). Note: nearly all actives have a fitted effect of over 45% in size. Note: potency is the fitted concentration of half-maximal effect. Put shortly: (§2)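 Read-out is fluorescence of a cyanine dye excluded from live cells that stains DNA of dead HepG2 cells, with signal proportional to cytotoxicity. Plates were read at 0, 8, 16, 24, 32 and 40 h after compound addition.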
The nature of experiment [5]: qHTS RealTime-Glo MT Cell Viability Assay in HEK293 cells - 0 hour (AID 1224880). Note: top concentration of the series differs between compounds; nearly all actives have a fitted effect of over 45% in size. Put shortly: (§3)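 Cells were seeded together with NanoLuc luciferase and a prosubstrate that viable cells reduce to a luciferase substrate. After a 5 h incubation at 37 C/5% CO2, compounds were added and luminescence was measured repeatedly during 40 h of treatment.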
The nature of experiment [6]: qHTS RealTime-Glo MT Cell Viability Assay in HepG2 cells - 8 hour (AID 1224873). Note: nearly all actives have a fitted effect of over 55% in size. Note: potency is the fitted concentration of half-maximal effect. Summed up:
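HepG2 cells (600/well) mixed with RealTime-Glo MT reagent, settled 5 h at 37 C/5% CO2 before compound addition. Nonlytic NanoLuc luminescence from viable-cell prosubstrate reduction read repeatedly during 40 h treatment at 37 C.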

Experiment [7] can be described thus: qHTS RealTime-Glo MT Cell Viability Assay in HepG2 cells - 32 hour (AID 1224877). Note: nearly all actives have a fitted effect of over 55% in size. Note: potency is the fitted concentration of half-maximal effect. Summed up: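 qHTS, HepG2, 600 cells/well, RealTime-Glo (NanoLuc + prosubstrate) added with cells; 5 h preincubation; DMSO compound addition; 37 C; luminescence at 0/8/16/24/32/40 h.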
The nature of experiment [8]: A CellTox Green Cytotoxicity Assay to monitor cytotoxicity in HepG2 cells - 24 hour (AID 1224878). Note: nearly all actives have a fitted effect of over 45% in size. Note: potency is the fitted concentration of half-maximal effect. Summed up: as §2
The nature of experiment [9]: qHTS RealTime-Glo MT Cell Viability Assay in HEK293 cells - 40 hour (AID 1224874). Note: nearly all actives have a fitted effect of over 50% in size. Note: potency is the fitted concentration of half-maximal effect. The following applies: RealTime-Glo luminescence; max response: stronger effect = lower value. Put shortly: as §3
Experiment [10] is described as follows: A CellTox Green Cytotoxicity Assay to monitor cytotoxicity in HepG2 cells - 40 hour (AID 1224879). Note: nearly all actives have a fitted effect of over 40% in size. Note: potency is the fitted concentration of half-maximal effect. Summed up: as §2
% is set by controls: 0 for no effect and ±100 for the full control effect.

For `O=C(O)C(F)(F)C(F)(F)C(F)(F)C(F)(F)C(F)(F)C(F)(F)C(F)(F)C(F)(F)F`, the Potency entry in experiment [1], in [2], in [3] and in experiment [4] was “inactive” in each case. Moreover, the molecule was called inactive in experiment [5].

With `C=CCc1ccc(OC(=O)Cc2ccccc2)c(OC)c1`, the Potency entry in experiment [1], in experiment [6], in experiment [3], in experiment [4], in [7] and in experiment [8] was “inactive” each time. Moreover, in experiment [5], the molecule was classed as inactive.

Regarding `CCC(C)(C)c1ccc(O)c(C(C)(C)CC)c1`, the Potency is 43.2 µM (active) and 15.5 µM (active) in [1]; 43.2 µM (active) in experiment [2]; 43.2 µM (active) in experiment [9]; 43.2 µM (active) and 17.4 µM (active) in [3]; 24.3 µM (active) in experiment [4]; 34.3 µM (active) in experiment [8]. Further, in experiment [10], the Potency is 38.5 µM (active). Further, the max response in experiment [9] is -21.8% (inactive). Also, the Potency entry in experiment [7] was “inactive”. In addition, in experiment [5], the result was inactive.

On to `COc1ccc(C(=O)c2c(C)n(CCN3CCOCC3)c3ccccc23)cc1`, for which the Potency entry in [1], in [2], in experiment [6], in experiment [3] and in [7] was “inactive” in each case. In experiment [5], the call was inactive.

On to `C[C@H]1[C@@H]2Cc3ccc(O)cc3[C@@]1(C)CCN2C`, for which the Potency result in [2], in experiment [6], in experiment [3], in experiment [4], in [7] and in [8] was “inactive” each time. Besides, the Potency entry in [10] was “inactive”. The max response in experiment [9] was -5.05% (inactive). The molecule was classed as inactive in experiment [5].

On to `[Cl-].[Cl-].[Hg+2]`, for which the Potency in experiment [1] is 21.8 µM (active) and 3.89 µM (active); in [6], 48.8 µM (active) and 3.89 µM (active); in experiment [9] it was 2.45 µM (active); in experiment [3] it was 21.8 µM (active) and 8.71 µM (active); in experiment [4] it was 38.7 µM (active) and 3.89 µM (active); in experiment [7], 54.7 µM (active) and 3.47 µM (active). Besides, the Potency was 24.4 µM (active) and 3.89 µM (active) in experiment [8]; 24.4 µM (active) and 2.45 µM (active) in experiment [10]. The call in [5] was inactive.

In the case of `O=[N+]([O-])/C=C/c1ccccc1`, the Potency in experiment [2] was 4.98 µM (active) and 12.3 µM (active); in experiment [6], 49.8 µM (active); in experiment [9], 6.27 µM (active) and 15.5 µM (active); in experiment [4] it was 55.8 µM (active); in experiment [7], 22.2 µM (active) and 17.4 µM (active); in experiment [8] it was 22.2 µM (active). The Potency in experiment [10] is 12.5 µM (active). For the same molecule, the Potency result in experiment [3] is “inactive”. For the same molecule, the molecule was classed as inactive in experiment [5].

Regarding `Clc1ccc2ccccc2c1`, the Potency entry in experiment [6], in [4], in experiment [7], in [8] and in experiment [10] was “inactive” in each case. For the same molecule, the Potency in [3] was 50.5 µM (active). For the same molecule, the call in experiment [5] was inactive.

Take `CC(C)CCON=O`: the Potency entry in [2], in experiment [6], in [4], in experiment [8] and in experiment [10] was “inactive” throughout. Moreover, in experiment [9], the max response is 0.253% (inactive). Moreover, the result in [5] was inactive.

With `CC(C)(C)N(NC(=O)c1ccc(Cl)cc1)C(=O)c1ccccc1`, the Potency entry in experiment [1], in experiment [6], in experiment [3], in experiment [4], in [7] and in [8] was “inactive” in each case.

Take `C=CCOC(=O)C(C)(C)OC(=O)c1cc(-n2c(=O)cc(C(F)(F)F)n(C)c2=O)ccc1Cl`: the Potency result in [1], in [6], in experiment [3], in experiment [4], in experiment [7] and in [8] was “inactive” throughout. Besides, the Potency in experiment [9] is 21.5 µM (active).

Consider `C=CCc1ccccc1O`, for which the Potency result in experiment [1], in experiment [6], in experiment [3], in experiment [4], in experiment [7] and in experiment [8] was “inactive” each time. In addition, the Potency entry in [10] is “inactive”. Further, the max response in [9] is 7.74% (inactive). Further, the molecule was classed as inactive in [5].

With `CCOC(=O)c1cn2nc(OP(=S)(OCC)OCC)cc2nc1C`, the Potency entry in experiment [1], in experiment [3], in experiment [4], in experiment [7], in experiment [8] and in [10] was “inactive” in each case. In addition, the Potency was 17.4 µM (active) in experiment [2] and 15.5 µM (active) in experiment [9]. Besides, the result in [5] was inactive.

Take `C[C@]12CC[C@H]3[C@@H](CCC4=CC(=O)CC[C@@H]43)[C@@H]1CC[C@@H]2OC(=O)CCc1ccccc1`: the Potency entry in [2], in experiment [6], in experiment [3], in [4], in experiment [7] and in experiment [8] was “inactive” throughout. The Potency result in [10] was “inactive”. The max response in experiment [9] is 0.945% (inactive).

With `Nc1ccc2c(c1)Cc1ccccc1-2`, the Potency entry in [1], in experiment [6], in experiment [3], in experiment [4] and in experiment [10] was “inactive” each time. The molecule was called inactive in experiment [5].

Take `COC1=CC(=O)O[C@@H](/C=C/c2ccc3c(c2)OCO3)C1`: the Potency entry in experiment [1], in [2], in [6], in experiment [3], in experiment [4] and in experiment [7] was “inactive” each time. Further, the Potency entry in experiment [8] and in experiment [10] was “inactive” throughout. In addition, the molecule was classed as inactive in experiment [5].

Take `O=C(O)C(Cl)(Cl)Br`: the Potency entry in experiment [1], in experiment [2], in [6], in experiment [4], in experiment [8] and in experiment [10] was “inactive” each time. The max response in experiment [9] was 0.585% (inactive). The outcome in experiment [5] was inactive.

As for `COP(=O)(OC)OC(Br)C(Cl)(Cl)Br` (stereo unspecified), the Potency entry in experiment [6], in experiment [3], in [4], in experiment [7], in experiment [8] and in experiment [10] was “inactive” each time. Besides, the call in experiment [5] was inactive.

Consider `O=C1c2ccccc2C(=O)N1SC(Cl)(Cl)Cl`, for which the Potency in experiment [1] was 10.8 µM (active) and 11 µM (active); in [2], 3.42 µM (active) and 3.89 µM (active); in [9], 6.82 µM (active) and 9.77 µM (active); in [4] it was 43 µM (active) and 54.9 µM (active); in experiment [7], 34.2 µM (active) and 13.8 µM (active); in [8], 34.2 µM (active) and 21.9 µM (active). The Potency in [10] is 21.6 µM (active) and 12.3 µM (active). Also, the molecule was called inactive in [5].
